This passage reports growth inhibition results from PubChem BioAssay (NCI).

Experiment [1] in a line: NCI Yeast Anticancer Drug Screen. Data for the rad50 strain (AID 155).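 Also: 0% = growth of vehicle-only cultures of the same strain.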 The settings on record: S. cerevisiae rad50 strain growth inhibition, stronger effect = higher value. The gist of the method: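 Yeast carrying a defined DNA repair defect were exposed to test compounds, and growth was compared with vehicle-treated controls to give percent inhibition.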
A short description of experiment [2]: NCI Yeast Anticancer Drug Screen. Data for the mec2-1 strain (AID 157). The note with it: S. cerevisiae mec2-1 strain, stronger effect = higher value. The gist of the method:
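Test agents were screened against the mec2-1 yeast strain, with defined DNA repair or cell cycle alteration. Growth was scored as inhibition against vehicle-only controls.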

Experiment [3] in a line: NCI Yeast Anticancer Drug Screen. Data for the sgs1 mgt1 strain (AID 161).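 Also: 0% = growth of cultures given vehicle only.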 The note with it: S. cerevisiae sgs1 mgt1 strain, stronger effect = higher value. The method in brief: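 Test agents were incubated with a DNA-repair-mutant yeast strain. Growth was then read and compared against vehicle-treated controls.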
Experiment [4] in a line: NCI Yeast Anticancer Drug Screen. Data for the cln2 rad14 strain (AID 165).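 Also: 0% = growth equal to vehicle treated cultures.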 The settings on record: S. cerevisiae cln2 rad14 strain, stronger effect = higher value. The gist of the method:
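Growth of compound-exposed yeast (cln2 rad14 genotype) measured and expressed as inhibition relative to vehicle.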

A short description of experiment [5]: NCI Yeast Anticancer Drug Screen. Data for the bub3 strain (AID 167). The settings on record: S. cerevisiae bub3 mutant strain, stronger effect = higher value. The method in brief: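 Compounds were applied to a genetically altered yeast strain carrying a cell-cycle control defect. Growth inhibition was scored against vehicle-treated controls.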
Experiment [6] can be described thus: NCI Yeast Anticancer Drug Screen. Data for the mlh1 rad18 strain (AID 175). The settings on record: S. cerevisiae mlh1 rad18 strain growth inhibition, stronger effect = higher value. The gist of the method:
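In this whole-cell yeast screen, a strain with altered DNA damage repair is challenged with compound, and its growth is measured against matched vehicle-treated controls.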

[7] abbreviates: at 5.0 µM (retest, dose inferred, filed as 0.5).
The mark [8] stands for this setting: at 50.0 µM (retest, dose inferred, filed as 5.0).

About 79,000 compounds went through this panel and 15% of them were active in at least one assay; those are over-represented in the sample as a whole. Unmarked numbers belong to inactive results. Calls of active or inactive are those of the source. Rule as the data show it: active = growth inhibition above about 70%; inactive = the rest.

Turning to `COc1cccc2c1C(=O)c1c(O)c3c(c(O)c1C2=O)C[C@@](O)(C(=O)CO)C[C@@H]3OC1CC(OC(C)=O)C(OC(C)=O)C(C)O1` (some centres not stated), the growth inhibition in experiment [1] (setting [7]) was 71% (active); in experiment [1] (setting [8]) it was 98% (active); in experiment [1] (at 50.0 µM), 86.8% (active); in experiment [2] (setting [7]), 36%; in experiment [2] (setting [8]) it was 99% (active); in experiment [2] (at 50.0 µM), 87.5% (active). In addition, the growth inhibition was 37% in experiment [3] (setting [7]); 99% (active) in experiment [3] (setting [8]); 90% (active) in experiment [3] (at 50.0 µM); 41% in experiment [4] (setting [7]); 99% (active) in experiment [4] (setting [8]); 88.7% (active) in experiment [4] (at 50.0 µM). In addition, the growth inhibition in experiment [5] (setting [7]) was 42%; in experiment [5] (setting [8]), 99% (active); in experiment [5] (at 50.0 µM), 88.9% (active); in experiment [6] (setting [7]), 48%; in experiment [6] (setting [8]) it was 97% (active); in experiment [6] (at 50.0 µM), 91.6% (active).

On to `CCOc1ccc(C(C[N+](=O)[O-])Sc2ccccc2N)cc1` (configuration not stated), for which the growth inhibition in experiment [1] (setting [7]) is 36%; in experiment [1] (setting [8]) it was 47%; in experiment [1] (at 50.0 µM) it was 73.5% (active); in experiment [2] (setting [7]) it was 36%; in experiment [2] (setting [8]) it was 46%; in experiment [2] (at 50.0 µM) it was 92.1% (active). The growth inhibition in experiment [3] (setting [7]) is 42%; in experiment [3] (setting [8]) it was 57%; in experiment [3] (at 50.0 µM), 92.7% (active); in experiment [4] (setting [7]), 29%; in experiment [4] (setting [8]), 29%; in experiment [4] (at 50.0 µM), 83.9% (active). Further, the growth inhibition in experiment [5] (setting [7]) is 32%; in experiment [5] (setting [8]) it was 72% (active); in experiment [5] (at 50.0 µM) it was 91.7% (active); in experiment [6] (setting [7]) it was 45%; in experiment [6] (setting [8]) it was 59%; in experiment [6] (at 50.0 µM) it was 87% (active).

With `CC1CC(C)(C)OB(OC(C)CC(C)(C)OB2OC(C)CC(C)(C)O2)O1` (configuration not stated), the growth inhibition was -4% in experiment [1] (setting [7]); -35% in experiment [1] (setting [8]); 9.6% in experiment [1] (at 50.0 µM); -1% in experiment [2] (setting [7]); -39% in experiment [2] (setting [8]); 15.7% in experiment [2] (at 50.0 µM). The growth inhibition in experiment [3] (setting [7]) is -4%; in experiment [3] (setting [8]) it was -35%; in experiment [3] (at 50.0 µM) it was 22.6%; in experiment [4] (setting [7]), 2%; in experiment [4] (setting [8]), -43%; in experiment [4] (at 50.0 µM) it was 83% (active). For the same compound, the growth inhibition in experiment [5] (setting [7]) is 1%; in experiment [5] (setting [8]), -33%; in experiment [5] (at 50.0 µM), 17.7%; in experiment [6] (setting [7]), 0%; in experiment [6] (setting [8]), -34%; in experiment [6] (at 50.0 µM), -32.9%.

For the compound `S=c1[nH]c2cc(Cl)ccc2s1`, the growth inhibition in experiment [1] (setting [7]) is -21%; in experiment [1] (setting [8]) it was 64%; in experiment [1] (at 50.0 µM), 25.2%; in experiment [2] (setting [7]) it was -4%; in experiment [2] (setting [8]), 90% (active); in experiment [2] (at 50.0 µM), 42.2%. The growth inhibition in experiment [3] (setting [7]) was -6%; in experiment [3] (setting [8]), 95% (active); in experiment [3] (at 50.0 µM) it was 74.6% (active); in experiment [4] (setting [7]) it was -8%; in experiment [4] (setting [8]), 93% (active); in experiment [4] (at 50.0 µM) it was -2.15%. Besides, the growth inhibition was -28% in experiment [5] (setting [7]); 16% in experiment [5] (setting [8]); -4.3% in experiment [5] (at 50.0 µM); -12% in experiment [6] (setting [7]); 45% in experiment [6] (setting [8]); 42.9% in experiment [6] (at 50.0 µM).

Consider `Cc1cc(O)c2c(c1)C(=O)C(c1c(C)cc3c(c1O)C(=O)C1OC1C3=O)=CC2=O` (configuration not stated), for which the growth inhibition in experiment [1] (setting [7]) was 98% (active); in experiment [1] (setting [8]) it was 96% (active); in experiment [1] (at 50.0 µM) it was 76.8% (active); in experiment [2] (setting [7]) it was 99% (active); in experiment [2] (setting [8]) it was 96% (active); in experiment [2] (at 50.0 µM), 76.2% (active). The growth inhibition in experiment [3] (setting [7]) is 99% (active); in experiment [3] (setting [8]), 95% (active); in experiment [3] (at 50.0 µM) it was 89.7% (active); in experiment [4] (setting [7]), 98% (active); in experiment [4] (setting [8]) it was 95% (active); in experiment [4] (at 50.0 µM) it was 79.3% (active). The growth inhibition in experiment [5] (setting [7]) is 99% (active); in experiment [5] (setting [8]) it was 95% (active); in experiment [5] (at 50.0 µM) it was 79.2% (active); in experiment [6] (setting [7]), 98% (active); in experiment [6] (setting [8]), 97% (active); in experiment [6] (at 50.0 µM), 87.8% (active).

With `O=C(/C(Cl)=N/O)c1ccc(-c2ccccc2)cc1`, the growth inhibition in experiment [1] (setting [7]) is 8%; in experiment [1] (setting [8]), 97% (active); in experiment [1] (at 50.0 µM) it was 99.3% (active); in experiment [2] (setting [7]) it was 5%; in experiment [2] (setting [8]), 98% (active); in experiment [2] (at 50.0 µM), 59.4%. In addition, the growth inhibition was 2% in experiment [3] (setting [7]); 98% (active) in experiment [3] (setting [8]); 95.5% (active) in experiment [3] (at 50.0 µM); 15% in experiment [4] (setting [7]); 93% (active) in experiment [4] (setting [8]); 99.2% (active) in experiment [4] (at 50.0 µM). For the same compound, the growth inhibition is 6% in experiment [5] (setting [7]); 97% (active) in experiment [5] (setting [8]); 99.7% (active) in experiment [5] (at 50.0 µM); 13% in experiment [6] (setting [7]); 97% (active) in experiment [6] (setting [8]); 99.3% (active) in experiment [6] (at 50.0 µM).

Take `Clc1ccc(-n2ncc3c(NCCCN4CCOCC4)ncnc32)cc1`: the growth inhibition in experiment [1] (setting [7]) is 3%; in experiment [1] (setting [8]), 82% (active); in experiment [1] (at 50.0 µM), 56%; in experiment [2] (setting [7]), 6%; in experiment [2] (setting [8]), 70% (active); in experiment [2] (at 50.0 µM), 62.1%. The growth inhibition was 1% in experiment [3] (setting [7]); 81% (active) in experiment [3] (setting [8]); 82.8% (active) in experiment [3] (at 50.0 µM); 19% in experiment [4] (setting [7]); 62% in experiment [4] (setting [8]); 35.4% in experiment [4] (at 50.0 µM). In addition, the growth inhibition is 16% in experiment [5] (setting [7]); 77% (active) in experiment [5] (setting [8]); 47.4% in experiment [5] (at 50.0 µM); 9% in experiment [6] (setting [7]); 79% (active) in experiment [6] (setting [8]); 75.6% (active) in experiment [6] (at 50.0 µM).

As for `Oc1ccc(Cl)cc1C(c1cc(Cl)ccc1O)C(Cl)(Cl)Cl`, the growth inhibition in experiment [1] (setting [7]) is 99% (active); in experiment [1] (setting [8]), 99% (active); in experiment [1] (at 50.0 µM), 99.5% (active); in experiment [2] (setting [7]) it was 99% (active); in experiment [2] (setting [8]) it was 99% (active); in experiment [2] (at 50.0 µM) it was 99.6% (active). For the same compound, the growth inhibition in experiment [3] (setting [7]) was 100% (active); in experiment [3] (setting [8]), 100% (active); in experiment [3] (at 50.0 µM), 99.4% (active); in experiment [4] (setting [7]) it was 99% (active); in experiment [4] (setting [8]), 99% (active); in experiment [4] (at 50.0 µM), 99.1% (active). Moreover, the growth inhibition in experiment [5] (setting [7]) was 100% (active); in experiment [5] (setting [8]) it was 99% (active); in experiment [5] (at 50.0 µM) it was 99.5% (active); in experiment [6] (setting [7]), 99% (active); in experiment [6] (setting [8]), 99% (active); in experiment [6] (at 50.0 µM), 99.2% (active).

With `Cc1ccccc1N=C(N)Nc1ccccc1C` (tested in a mixture with another compound), the growth inhibition in experiment [1] (setting [7]) is 0%; in experiment [1] (setting [8]), 15%; in experiment [1] (at 50.0 µM), 12.9%; in experiment [2] (setting [7]) it was -2%; in experiment [2] (setting [8]), 7%; in experiment [2] (at 50.0 µM), 27.8%. Besides, the growth inhibition in experiment [3] (setting [7]) was -1%; in experiment [3] (setting [8]) it was 5%; in experiment [3] (at 50.0 µM), 30.6%; in experiment [4] (setting [7]), -2%; in experiment [4] (setting [8]), -16%; in experiment [4] (at 50.0 µM) it was -62.5%. The growth inhibition in experiment [5] (setting [7]) was 3%; in experiment [5] (setting [8]), 11%; in experiment [5] (at 50.0 µM), 11.5%; in experiment [6] (setting [7]), -2%; in experiment [6] (setting [8]) it was 13%; in experiment [6] (at 50.0 µM) it was 28.6%.
